Screening data as filed in PubChem BioAssay.
Only some compounds are listed: those with a hit (about 10% of all), similar ones and a draw of the others.
GPT2 inhibitor: blocks human glutamate pyruvate transaminase 2; Q8TD30; AID 1671188; hit rate 0.25% among 100,000; Potency, µM (highest dose often 57.7 µM), inactives show at the top dose activity change, negative = inhibition, most hits filed as inhibitors; Recombinant GPT2, coupled pyruvate oxidase/HRP Amplex Red fluorescence; further: on the % scale 0 is the no-effect control and ±100 the full control effect; nearly all actives have a fitted effect of over 60% in size
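Recombinant GPT2 (10ng/uL) with 250uM a-KG and 2mM L-alanine, 30 min at room temperature, in HEPES pH 7.5 buffer. Pyruvate detected by pyruvate oxidase/HRP/Amplex Red fluorescence after 30 min in the dark; AOA (50uM) as positive control.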
hNpr1 antagonist: human Npr1 receptor antagonism. hit rate 1.6% among 76,000. HEK293 hNpr1 GloSensor cGMP, ANP-stimulated luminescence. AID 1347048. Potency, µM (series often up to 46.3 µM), without a hit: at the highest dose activity change, negative = inhibition, most hits filed as inhibitors; calls by dose curve; further: on the % scale 0 is the no-effect control and ±100 the full control effect; nearly all actives have a fitted effect of over 60% in size
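Compound pre-incubated 30 min at room temperature on GloSensor-loaded HEK293 cells stably carrying hNpr1 and the pGS-40F cGMP biosensor. Stimulation uses hNppA at 0.1 nM final; luminescence is taken at baseline and 20 min post-agonist.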
HEK293 tox: kills HEK 293 cells; Potency, µM (highest dose often 115 µM), for inactives: at the highest dose activity change, negative = cytotoxicity, hits mostly inhibitors; hit rate 6.6% among 94,000; HEK 293 viability, ATP luminescence (CellTiter-Glo), 48-72 h; further: on the % scale 0 is the no-effect control and ±100 the full control effect; nearly all actives have a fitted effect of over 60% in size
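Read-out: CellTiter-Glo ATP luminescence. Cells: HEK 293, 250 cells/well. Exposure: 48 or 72 hr, 37 degree Celsius.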
Luciferase inh: inhibitors of firefly (Photinus pyralis) luciferase. purified P. pyralis luciferase, luminescence, biochemical. AID 1347043. hit rate 2.5% among 76,000. P08659. Potency, µM (highest dose often 115 µM), hits mostly inhibitors; further: on the % scale 0 is the no-effect control and ±100 the full control effect; nearly all actives have a fitted effect of over 65% in size
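Luminescence read by CCD imager after adding enzyme (10nM final) to wells holding compound, titrated in qHTS. Substrates 10uM each D-luciferin and ATP; buffer 50mM Tris acetate pH 7.5, 10mM Mg acetate, Tween-20, BSA.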
3T3 cytotox: cytotoxic compounds in NIH 3T3 cells; hit rate 4.3% among 94,000; AID 1345082; Potency, µM (titrated, usually from 96.7 µM), inactives show top-dose activity change, negative = cytotoxicity, most hits filed as inhibitors; NIH 3T3 viability, CellTiter-Glo ATP luminescence, 48-72 h; further: on the % scale 0 is the no-effect control and ±100 the full control effect; nearly all actives have a fitted effect of over 55% in size
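Cytotoxicity was measured by CellTiter-Glo ATP luminescence after 48 or 72 h compound exposure at 37 °C. Mouse NIH 3T3 fibroblasts were seeded at 400 cells/well and dosed by 23 nL pin transfer.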
Npr1 antag conf: hNpr1 antagonism, confirmation assay; hit rate 76% among 1,400; shares compounds with hNpr1 antagonist; HEK293 hNpr1 cGMP GloSensor luminescence, ANP-stimulated; Potency, µM (doses to about 57.6 µM), for the others: at the top dose activity change, negative = inhibition, hits mostly inhibitors; calls by dose curve; further: nearly all actives have a fitted effect of over 70% in size
NPR2 antag: selectivity test of Npr1 antagonists against human Npr2. shares compounds with hNpr1 antagonist. Potency, µM (doses to about 57.6 µM), for inactives: top-dose activity change, negative = inhibition, usual class: inhibitors. AID 1347046. HEK293 hNpr2 GloSensor cGMP luminescence, CNP-stimulated. hit rate 67% among 1,400; calls by dose curve; further: nearly all actives have a fitted effect of over 70% in size
FLuc inh counter: counter-screen for Npr1 antagonists: firefly luciferase inhibitors | shares compounds with hNpr1 antagonist | purified FLuc enzyme, luminescence, Km substrate | Potency, µM (top dose mostly 57.6 µM), without a hit: at the top dose activity change, negative = inhibition, most hits filed as inhibitors | hit rate 0.7% among 1,400 | AID 1347047; further: 0% is about no effect
GloSensor ctrl: control cell line activity, Npr1 antagonist counter-screen; Potency, µM (doses to about 57.6 µM), without a hit: at the highest dose activity change, negative = inhibition, hits mostly inhibitors; shares compounds with hNpr1 antagonist; HEK293 GloSensor cGMP, SNP-stimulated, luminescence; hit rate 69% among 1,400; calls by dose curve; further: on the % scale 0 is the no-effect control and ±100 the full control effect; nearly all actives have a fitted effect of over 70% in size
Active calls of the source: *; [ ] = dose if it differs, or a comment. Unless noted, the call rests on the fitted dose curve; in most records, active means well fitted curve in the direction sought with a large enough effect; inconclusive means small, poorly fitted or top-dose-only effect, or another doubt; inactive means no such curve, though single readings can be large; an effect the other way counts as inactive or inconclusive. Potency means the concentration at half of the fitted maximal effect.

How did O=C(C1CCCC1)N1CCC(CCOc2ccc(F)cc2)C1 (configuration not stated) do in these assays?
GPT2 inhibitor: -6%; hNpr1 antagonist: inconclusive; HEK293 tox: inconclusive; Luciferase inh: inactive; 3T3 cytotox: inconclusive; Npr1 antag conf: inconclusive; NPR2 antag: inconclusive; FLuc inh counter: 3%; GloSensor ctrl: 22µM*

What do the screens show for `CCCNC(=O)N[C@@H]1CCC[C@@H](C(=O)NCCOC)CC(=O)N(C)C1`?
GPT2 inhibitor: inactive; hNpr1 antagonist: 1%[70.6 µM]; HEK293 tox: -11%[172 µM]; Luciferase inh: inactive; 3T3 cytotox: -13%[138 µM]

How did Cn1c([C@H]2CCN(Cc3ccccc3)C2)nc2ccccc21 do in these assays?
GPT2 inhibitor: 1%[88.5 µM]; hNpr1 antagonist: -15%[70.6 µM]; HEK293 tox: inconclusive; Luciferase inh: inactive; 3T3 cytotox: inconclusive

What do the screens show for `Cc1ccc2c(n1)N(C)[C@H](CO)CCN(Cc1ccccc1Cl)C2`?
GPT2 inhibitor: -16%[88.5 µM]; hNpr1 antagonist: -9%[70.6 µM]; HEK293 tox: inconclusive; Luciferase inh: inactive; 3T3 cytotox: inconclusive

Results for CC1(C)[C@H](Cc2cc(COC(=O)c3cccs3)on2)C[C@@H]1NC(=O)c1cccs1 ?
GPT2 inhibitor: -12%[88.5 µM]; hNpr1 antagonist: 25µM*; HEK293 tox: inconclusive; Luciferase inh: inactive; 3T3 cytotox: inconclusive; Npr1 antag conf: 35µM*; NPR2 antag: 35µM*; FLuc inh counter: 1%[86.2 µM]; GloSensor ctrl: 40µM*

Results for COc1ccc(-c2ccc3ncn(-c4ccc(F)cc4F)c(=O)c3n2)cc1OC ?
GPT2 inhibitor: -6%[88.5 µM]; hNpr1 antagonist: 0%[70.6 µM]; HEK293 tox: inconclusive; Luciferase inh: inactive; 3T3 cytotox: inconclusive

Results for O=C(CCC1CCN(C(=O)c2ccccc2)CC1)N1CCOCC1 ?
GPT2 inhibitor: inactive; hNpr1 antagonist: -2%; HEK293 tox: 7%; Luciferase inh: inconclusive; 3T3 cytotox: 4%

How did Cc1nn2c(c1-c1ccccc1Oc1ccccc1)N(Cc1ccc(C(=O)O)s1)CCC2 do in these assays?
GPT2 inhibitor: inactive; hNpr1 antagonist: inconclusive; HEK293 tox: 32µM*; Luciferase inh: inactive; 3T3 cytotox: 32µM*; Npr1 antag conf: inconclusive; NPR2 antag: inconclusive; FLuc inh counter: 1%; GloSensor ctrl: inconclusive

How did N#Cc1ccc(CN2CCC3(CC2)CC(=O)c2ccccc2O3)cc1 do in these assays?
GPT2 inhibitor: -14%[88.5 µM]; hNpr1 antagonist: 28µM*; HEK293 tox: inconclusive; Luciferase inh: inactive; 3T3 cytotox: inconclusive; Npr1 antag conf: 31µM*; NPR2 antag: 35µM*; FLuc inh counter: 2%[86.2 µM]; GloSensor ctrl: 25µM*

Results for CN1c2cc(C(=O)N3CCN(c4ccc(Cl)cc4)CC3)ccc2C(=O)N2CCCCC21 (configuration not stated) ?
GPT2 inhibitor: inactive; hNpr1 antagonist: inconclusive; HEK293 tox: inconclusive; Luciferase inh: inactive; 3T3 cytotox: -28%

Results for CCOC(=O)[C@H]1[C@@H](O)C(=O)N(C(C)C)C12CCN(C(=O)C1CCCC1)CC2 ?
HEK293 tox: -14%; 3T3 cytotox: inconclusive

How did O=C1N(CC2CC2)CCOC12CCN([S+](=O)([O-])c1ccc(C(F)(F)F)cc1)CC2 do in these assays?
GPT2 inhibitor: -14%[88.5 µM]; hNpr1 antagonist: 11µM*; HEK293 tox: inconclusive; Luciferase inh: inactive; 3T3 cytotox: inconclusive; Npr1 antag conf: 18µM*; NPR2 antag: 20µM*; FLuc inh counter: -1%[86.2 µM]; GloSensor ctrl: 11µM*

What do the screens show for `COc1ccc(OC)c(C2CCN(c3ncncn3)C2)c1` (configuration not stated)?
GPT2 inhibitor: -13%[11.5 µM]; hNpr1 antagonist: 4%; HEK293 tox: inconclusive; Luciferase inh: inactive; 3T3 cytotox: inconclusive

How did COc1ccc(C2Cn3nnc(C(=O)N4CCN(C(=O)Cc5ccc(Cl)cc5)CC4)c3CO2)cc1 (configuration not stated) do in these assays?
GPT2 inhibitor: inactive; hNpr1 antagonist: inconclusive; HEK293 tox: -20%; Luciferase inh: inactive; 3T3 cytotox: -19%; Npr1 antag conf: 19µM*; NPR2 antag: inconclusive; FLuc inh counter: 2%; GloSensor ctrl: 22µM*

How did Cc1ccc(Nc2ccnc(N3CCC(C(=O)NCC4CCCO4)CC3)n2)cc1 (configuration not stated) do in these assays?
GPT2 inhibitor: 3%; HEK293 tox: inconclusive; 3T3 cytotox: inconclusive

What do the screens show for `CCCn1cc(C(=O)NC(C)c2cnn(-c3cccc(F)c3)c2C)c(C)n1` (configuration not stated)?
GPT2 inhibitor: -4%; hNpr1 antagonist: 2.8µM*; HEK293 tox: inconclusive; Luciferase inh: inactive; 3T3 cytotox: -31%; Npr1 antag conf: 4.3µM*; NPR2 antag: 6.1µM*; FLuc inh counter: 4%; GloSensor ctrl: 3.1µM*

How did O=C(c1cc2n(n1)CC(c1ccc(Cl)cc1)OC2)N1CCN(c2ccc(Cl)cc2)CC1 (configuration not stated) do in these assays?
GPT2 inhibitor: -1%; hNpr1 antagonist: 13µM*; HEK293 tox: 32µM*; Luciferase inh: inactive; 3T3 cytotox: inconclusive; Npr1 antag conf: inconclusive; NPR2 antag: inconclusive; FLuc inh counter: 0%; GloSensor ctrl: inconclusive

What do the screens show for `Cc1cc(C(=O)N2CCCCCNC(=O)[C@H]3C[C@H](C(=O)N4CCc5ccccc5C4)C[C@H]32)n(C)n1`?
GPT2 inhibitor: inconclusive; hNpr1 antagonist: -8%; HEK293 tox: -3%; Luciferase inh: inactive; 3T3 cytotox: -27%
